From article PMC7862700, “An all-to-all approach to the identification of sequence-specific readers for epigenetic DNA modifications on cytosine”

How the values were obtained:
Assay in all cases: DAPPL (digital affinity profiling via proximity ligation, sequencing); 10 mM Tris-HCl pH 7.5, 50 mM NaCl, 1 mM DTT, 4% glycerol, room temperature, 30 min; GST-TFs on glutathione beads, 16-mer random dsDNA library, 0.1% formaldehyde crosslink after washing; high values mean tight binding
FLI1 = target: T1, FLI1 (Homo sapiens, UniProt Q01543 1-452); conditions: protein: recombinant; tags: N-terminal GST; dsDNA, one strand shown
T1 sequence: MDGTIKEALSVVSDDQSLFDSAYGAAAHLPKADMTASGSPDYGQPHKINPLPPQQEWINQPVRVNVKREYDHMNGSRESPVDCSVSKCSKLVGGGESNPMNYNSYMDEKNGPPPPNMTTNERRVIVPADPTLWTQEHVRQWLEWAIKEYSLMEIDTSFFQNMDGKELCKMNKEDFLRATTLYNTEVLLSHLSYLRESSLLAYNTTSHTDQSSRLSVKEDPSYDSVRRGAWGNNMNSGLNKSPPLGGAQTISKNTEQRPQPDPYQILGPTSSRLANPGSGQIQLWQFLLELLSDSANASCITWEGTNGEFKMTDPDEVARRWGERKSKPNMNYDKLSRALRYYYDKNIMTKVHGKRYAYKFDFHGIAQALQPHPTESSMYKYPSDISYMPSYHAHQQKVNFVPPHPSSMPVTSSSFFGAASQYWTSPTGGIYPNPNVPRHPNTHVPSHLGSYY
Outline: (§1)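 Binding signal is each hexamer's read frequency for a factor divided by its frequency in the tag-only sample. The factors were GST-fused human transcription factors from yeast, captured on glutathione beads, DNA-barcoded and pooled with that sample. Pools were incubated with 200 nmole of a random double-stranded 16-mer DNA library in Tris/NaCl/DTT/glycerol buffer at room temperature for 30 min, then washed, crosslinked with 0.1% formaldehyde, proximity-ligated with BsaI/T4 ligase (1 h, 37 °C), PCR-amplified and sequenced on an Illumina NextSeq500.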

ELK1 = target: T2, ELK1 (Homo sapiens, UniProt P19419 1-428); conditions: protein: recombinant; tags: N-terminal GST; dsDNA, one strand shown
T2 sequence: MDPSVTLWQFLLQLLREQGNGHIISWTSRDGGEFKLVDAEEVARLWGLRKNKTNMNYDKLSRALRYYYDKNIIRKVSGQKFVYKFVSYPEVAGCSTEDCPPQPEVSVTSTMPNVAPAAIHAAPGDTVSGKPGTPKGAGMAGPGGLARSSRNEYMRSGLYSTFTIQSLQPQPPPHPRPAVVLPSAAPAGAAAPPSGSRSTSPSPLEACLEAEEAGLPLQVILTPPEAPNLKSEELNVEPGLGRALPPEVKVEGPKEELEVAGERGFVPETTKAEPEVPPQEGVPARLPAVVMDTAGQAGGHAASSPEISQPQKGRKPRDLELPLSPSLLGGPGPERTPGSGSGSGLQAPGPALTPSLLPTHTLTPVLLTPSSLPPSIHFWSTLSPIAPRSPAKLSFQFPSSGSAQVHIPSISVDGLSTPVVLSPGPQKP
Outline: as §1

GABPA = target: T3, GABPA (Homo sapiens, UniProt Q06546 1-454); conditions: protein: recombinant; tags: N-terminal GST; dsDNA, one strand shown
T3 sequence: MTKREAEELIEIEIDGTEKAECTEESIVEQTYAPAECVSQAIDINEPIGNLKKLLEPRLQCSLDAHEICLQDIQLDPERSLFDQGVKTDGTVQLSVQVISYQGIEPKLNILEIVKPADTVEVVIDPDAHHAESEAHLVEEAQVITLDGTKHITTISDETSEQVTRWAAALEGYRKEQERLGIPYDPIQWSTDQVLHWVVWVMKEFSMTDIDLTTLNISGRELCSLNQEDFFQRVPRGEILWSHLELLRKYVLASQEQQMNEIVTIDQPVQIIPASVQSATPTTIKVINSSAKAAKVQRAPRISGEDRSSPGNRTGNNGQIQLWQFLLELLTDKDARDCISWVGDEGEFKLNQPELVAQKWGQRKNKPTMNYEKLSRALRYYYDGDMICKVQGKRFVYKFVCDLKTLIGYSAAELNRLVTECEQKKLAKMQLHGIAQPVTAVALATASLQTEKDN
Outline: as §1

ERG = target: T4, ERG (Homo sapiens, UniProt P11308 1-479); conditions: protein: recombinant; tags: N-terminal GST; dsDNA, one strand shown
T4 sequence: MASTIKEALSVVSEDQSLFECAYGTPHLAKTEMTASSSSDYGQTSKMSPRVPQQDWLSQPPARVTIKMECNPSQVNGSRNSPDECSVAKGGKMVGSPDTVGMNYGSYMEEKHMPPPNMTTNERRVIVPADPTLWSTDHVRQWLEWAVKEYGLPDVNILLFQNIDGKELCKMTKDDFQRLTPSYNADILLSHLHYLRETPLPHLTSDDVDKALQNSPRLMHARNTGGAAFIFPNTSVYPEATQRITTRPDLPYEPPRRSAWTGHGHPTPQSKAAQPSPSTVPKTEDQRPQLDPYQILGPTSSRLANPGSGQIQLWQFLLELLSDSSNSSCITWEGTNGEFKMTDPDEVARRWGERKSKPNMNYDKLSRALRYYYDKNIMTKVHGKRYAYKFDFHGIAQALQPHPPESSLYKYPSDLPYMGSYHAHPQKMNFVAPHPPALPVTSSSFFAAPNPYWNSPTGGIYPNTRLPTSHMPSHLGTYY
Outline: as §1

ELF1 = ELF1 (Homo sapiens, UniProt P32519 1-619); conditions: protein: recombinant; tags: N-terminal GST; dsDNA, one strand shown
Sequence of ELF1 (P32519 whole entry): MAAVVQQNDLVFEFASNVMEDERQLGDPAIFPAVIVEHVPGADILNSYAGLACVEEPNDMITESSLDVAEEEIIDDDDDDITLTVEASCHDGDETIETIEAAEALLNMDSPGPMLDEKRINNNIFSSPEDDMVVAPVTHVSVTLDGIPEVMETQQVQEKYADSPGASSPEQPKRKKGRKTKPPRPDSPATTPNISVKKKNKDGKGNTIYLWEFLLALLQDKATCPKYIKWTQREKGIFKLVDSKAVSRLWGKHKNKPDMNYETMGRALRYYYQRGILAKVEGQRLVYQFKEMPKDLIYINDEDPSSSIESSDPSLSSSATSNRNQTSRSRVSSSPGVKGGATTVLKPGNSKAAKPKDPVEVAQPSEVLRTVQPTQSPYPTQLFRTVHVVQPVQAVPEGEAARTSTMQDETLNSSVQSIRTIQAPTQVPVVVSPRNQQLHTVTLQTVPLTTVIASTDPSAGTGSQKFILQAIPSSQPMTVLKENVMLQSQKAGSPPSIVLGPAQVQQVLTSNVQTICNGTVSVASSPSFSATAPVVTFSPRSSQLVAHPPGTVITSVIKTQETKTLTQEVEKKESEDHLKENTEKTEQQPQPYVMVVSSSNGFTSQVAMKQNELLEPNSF
Outline: as §1

EHF = target: T5, EHF (Homo sapiens, UniProt Q9NZC4 1-300); conditions: protein: recombinant; tags: N-terminal GST; dsDNA, one strand shown
T5 sequence: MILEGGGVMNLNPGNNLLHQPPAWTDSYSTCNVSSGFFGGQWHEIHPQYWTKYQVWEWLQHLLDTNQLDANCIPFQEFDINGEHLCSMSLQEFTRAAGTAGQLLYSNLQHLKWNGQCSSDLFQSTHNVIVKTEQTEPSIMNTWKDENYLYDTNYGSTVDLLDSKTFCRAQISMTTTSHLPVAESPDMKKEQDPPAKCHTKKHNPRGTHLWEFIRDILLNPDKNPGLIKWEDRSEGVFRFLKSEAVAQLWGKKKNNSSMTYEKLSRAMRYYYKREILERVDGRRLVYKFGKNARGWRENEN
Outline: as §1

SPI1 = SPI1 (Homo sapiens, UniProt P17947 1-270); conditions: protein: recombinant; tags: N-terminal GST; dsDNA, one strand shown
Outline: as §1

SPIB = SPIB (Homo sapiens, UniProt Q01892 1-262); conditions: protein: recombinant; tags: N-terminal GST; dsDNA, one strand shown
Sequence of SPIB (Q01892 whole entry): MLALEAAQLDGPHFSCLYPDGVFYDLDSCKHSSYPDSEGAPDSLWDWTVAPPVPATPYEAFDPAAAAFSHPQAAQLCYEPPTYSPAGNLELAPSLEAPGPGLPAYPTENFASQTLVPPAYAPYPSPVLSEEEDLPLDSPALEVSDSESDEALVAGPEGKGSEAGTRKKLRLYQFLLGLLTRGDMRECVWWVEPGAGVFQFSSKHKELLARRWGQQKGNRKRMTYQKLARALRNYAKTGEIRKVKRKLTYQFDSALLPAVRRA
Outline: as §1

ELK3 = target: T6, ELK3 (Homo sapiens, UniProt P41970 1-407); conditions: protein: recombinant; tags: N-terminal GST; dsDNA, one strand shown
T6 sequence: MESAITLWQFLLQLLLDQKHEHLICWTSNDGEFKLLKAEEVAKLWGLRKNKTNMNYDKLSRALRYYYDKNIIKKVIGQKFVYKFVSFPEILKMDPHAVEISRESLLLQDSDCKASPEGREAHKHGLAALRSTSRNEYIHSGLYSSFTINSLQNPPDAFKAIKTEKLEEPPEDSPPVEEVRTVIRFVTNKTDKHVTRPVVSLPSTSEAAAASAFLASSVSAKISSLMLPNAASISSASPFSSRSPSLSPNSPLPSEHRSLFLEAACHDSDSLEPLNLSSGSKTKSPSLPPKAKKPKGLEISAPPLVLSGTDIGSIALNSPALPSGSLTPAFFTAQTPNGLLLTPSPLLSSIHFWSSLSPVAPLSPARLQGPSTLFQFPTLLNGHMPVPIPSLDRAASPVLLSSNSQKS
Outline: as §1

FEV = target: T7, FEV (Homo sapiens, UniProt Q99581 1-238); conditions: protein: recombinant; tags: N-terminal GST; dsDNA, one strand shown
T7 sequence: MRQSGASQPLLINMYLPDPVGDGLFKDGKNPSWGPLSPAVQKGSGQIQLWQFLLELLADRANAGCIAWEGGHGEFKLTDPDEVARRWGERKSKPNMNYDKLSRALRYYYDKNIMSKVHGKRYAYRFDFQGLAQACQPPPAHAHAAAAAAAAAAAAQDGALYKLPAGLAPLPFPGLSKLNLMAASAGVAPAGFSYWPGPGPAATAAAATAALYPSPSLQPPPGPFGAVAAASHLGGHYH
Outline: as §1

ETV5 = ETV5 (Homo sapiens, UniProt P41161 1-510); conditions: protein: recombinant; tags: N-terminal GST; dsDNA, one strand shown
Sequence of ETV5 (P41161 whole entry): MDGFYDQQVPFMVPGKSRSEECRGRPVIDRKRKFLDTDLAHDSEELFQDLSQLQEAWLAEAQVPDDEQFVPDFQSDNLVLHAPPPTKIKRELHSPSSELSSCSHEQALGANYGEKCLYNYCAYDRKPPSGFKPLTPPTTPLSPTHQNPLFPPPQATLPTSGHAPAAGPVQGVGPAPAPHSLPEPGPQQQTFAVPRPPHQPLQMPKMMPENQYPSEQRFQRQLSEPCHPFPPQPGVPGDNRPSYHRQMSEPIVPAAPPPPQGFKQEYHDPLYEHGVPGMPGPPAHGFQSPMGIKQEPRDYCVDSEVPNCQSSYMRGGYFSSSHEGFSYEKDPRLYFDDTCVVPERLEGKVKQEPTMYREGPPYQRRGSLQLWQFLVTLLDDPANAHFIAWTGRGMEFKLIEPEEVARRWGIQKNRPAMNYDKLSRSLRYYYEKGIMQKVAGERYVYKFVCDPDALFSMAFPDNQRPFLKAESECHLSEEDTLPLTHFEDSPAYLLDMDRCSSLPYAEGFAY
Outline: as §1

HSF1 = HSF1 (Homo sapiens, UniProt Q00613 1-529); conditions: protein: recombinant; tags: N-terminal GST; chain copies: 3; dsDNA, one strand shown
Sequence of HSF1 (Q00613 whole entry): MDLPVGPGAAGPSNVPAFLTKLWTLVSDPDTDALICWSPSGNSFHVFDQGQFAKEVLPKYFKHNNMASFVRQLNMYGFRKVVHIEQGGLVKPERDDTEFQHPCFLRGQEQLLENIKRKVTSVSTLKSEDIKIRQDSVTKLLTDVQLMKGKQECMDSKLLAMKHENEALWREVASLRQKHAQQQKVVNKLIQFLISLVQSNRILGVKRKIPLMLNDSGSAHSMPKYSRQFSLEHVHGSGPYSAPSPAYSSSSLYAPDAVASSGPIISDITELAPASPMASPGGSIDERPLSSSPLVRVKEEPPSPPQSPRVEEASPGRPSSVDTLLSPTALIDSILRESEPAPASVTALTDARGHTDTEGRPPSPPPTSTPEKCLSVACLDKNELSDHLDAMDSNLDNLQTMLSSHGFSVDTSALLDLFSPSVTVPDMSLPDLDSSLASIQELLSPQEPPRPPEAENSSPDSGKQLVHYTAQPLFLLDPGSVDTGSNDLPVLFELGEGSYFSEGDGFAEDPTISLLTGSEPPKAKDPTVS
Outline: as §1

SPIC = target: T8, SPIC (Homo sapiens, UniProt Q8N5J4 1-248); conditions: protein: recombinant; tags: N-terminal GST; dsDNA, one strand shown
T8 sequence: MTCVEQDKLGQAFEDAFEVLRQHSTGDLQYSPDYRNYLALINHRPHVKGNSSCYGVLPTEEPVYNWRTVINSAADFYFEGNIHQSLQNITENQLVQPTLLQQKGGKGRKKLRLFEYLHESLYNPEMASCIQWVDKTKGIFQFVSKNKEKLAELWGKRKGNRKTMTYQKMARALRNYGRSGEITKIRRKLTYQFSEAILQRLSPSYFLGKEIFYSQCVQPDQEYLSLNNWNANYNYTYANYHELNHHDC
Outline: as §1

ELF4 = ELF4 (Homo sapiens, UniProt Q99607 1-663); conditions: protein: recombinant; tags: N-terminal GST; dsDNA, one strand shown
Sequence of ELF4 (Q99607 whole entry): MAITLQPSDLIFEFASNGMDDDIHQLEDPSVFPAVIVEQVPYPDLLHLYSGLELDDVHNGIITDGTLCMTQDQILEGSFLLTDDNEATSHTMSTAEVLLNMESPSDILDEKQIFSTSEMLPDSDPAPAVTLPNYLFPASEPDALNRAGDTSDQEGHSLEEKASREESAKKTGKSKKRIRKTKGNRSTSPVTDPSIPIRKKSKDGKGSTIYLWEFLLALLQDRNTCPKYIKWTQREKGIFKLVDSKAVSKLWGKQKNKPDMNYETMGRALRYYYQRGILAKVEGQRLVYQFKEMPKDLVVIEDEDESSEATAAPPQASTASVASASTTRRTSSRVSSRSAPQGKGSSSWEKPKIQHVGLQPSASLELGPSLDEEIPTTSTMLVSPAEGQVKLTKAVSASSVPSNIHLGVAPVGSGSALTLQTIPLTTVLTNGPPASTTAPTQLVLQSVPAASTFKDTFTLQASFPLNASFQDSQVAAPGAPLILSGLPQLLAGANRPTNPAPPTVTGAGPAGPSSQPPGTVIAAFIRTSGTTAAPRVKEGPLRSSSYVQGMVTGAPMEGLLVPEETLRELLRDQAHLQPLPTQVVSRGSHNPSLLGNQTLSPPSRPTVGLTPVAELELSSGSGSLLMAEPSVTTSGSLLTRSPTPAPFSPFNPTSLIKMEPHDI
Outline: as §1

ELK4 = target: T9, ELK4 (Homo sapiens, UniProt P28324-2 1-405); conditions: protein: recombinant; tags: N-terminal GST; dsDNA, one strand shown
T9 sequence: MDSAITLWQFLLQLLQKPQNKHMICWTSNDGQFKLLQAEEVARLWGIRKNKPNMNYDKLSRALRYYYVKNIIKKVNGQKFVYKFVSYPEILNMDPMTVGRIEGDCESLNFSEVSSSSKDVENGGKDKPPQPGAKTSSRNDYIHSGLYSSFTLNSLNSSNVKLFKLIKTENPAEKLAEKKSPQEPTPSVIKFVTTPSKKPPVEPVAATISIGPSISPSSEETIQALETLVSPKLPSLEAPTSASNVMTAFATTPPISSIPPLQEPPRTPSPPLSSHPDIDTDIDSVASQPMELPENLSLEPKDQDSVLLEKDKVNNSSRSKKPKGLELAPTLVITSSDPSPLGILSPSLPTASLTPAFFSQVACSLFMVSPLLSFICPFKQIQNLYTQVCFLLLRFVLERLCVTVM
Outline: as §1

ETV2 = target: T10, ETV2 (Homo sapiens, UniProt O00321 1-342); conditions: protein: recombinant; tags: N-terminal GST; dsDNA, one strand shown
T10 sequence: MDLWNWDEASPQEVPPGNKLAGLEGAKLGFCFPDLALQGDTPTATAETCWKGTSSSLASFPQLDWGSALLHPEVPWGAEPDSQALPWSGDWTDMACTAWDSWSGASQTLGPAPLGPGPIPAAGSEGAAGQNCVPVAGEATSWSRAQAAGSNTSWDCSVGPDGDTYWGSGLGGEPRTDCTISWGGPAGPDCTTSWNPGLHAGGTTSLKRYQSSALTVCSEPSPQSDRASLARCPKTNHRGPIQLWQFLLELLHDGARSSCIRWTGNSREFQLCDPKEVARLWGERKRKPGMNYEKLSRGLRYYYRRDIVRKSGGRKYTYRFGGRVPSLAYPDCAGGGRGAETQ
Outline: as §1

ELF3 = target: T11, ELF3 (Homo sapiens, UniProt P78545 1-371); conditions: protein: recombinant; tags: N-terminal GST; dsDNA, one strand shown
T11 sequence: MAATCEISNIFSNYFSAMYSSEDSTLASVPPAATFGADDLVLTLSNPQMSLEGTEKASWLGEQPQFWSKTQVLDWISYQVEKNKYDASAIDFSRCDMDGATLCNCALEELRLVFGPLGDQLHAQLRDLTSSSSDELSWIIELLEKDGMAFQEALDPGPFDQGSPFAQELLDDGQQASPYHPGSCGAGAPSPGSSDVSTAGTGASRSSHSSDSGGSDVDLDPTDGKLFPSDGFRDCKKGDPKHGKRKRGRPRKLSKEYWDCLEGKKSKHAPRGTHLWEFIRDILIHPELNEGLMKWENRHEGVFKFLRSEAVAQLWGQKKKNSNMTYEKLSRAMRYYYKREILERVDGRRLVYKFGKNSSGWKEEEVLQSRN
Outline: as §1

CRX = CRX (Homo sapiens, UniProt O43186 1-299); conditions: protein: recombinant; tags: N-terminal GST; dsDNA, one strand shown
Sequence of CRX (O43186 whole entry): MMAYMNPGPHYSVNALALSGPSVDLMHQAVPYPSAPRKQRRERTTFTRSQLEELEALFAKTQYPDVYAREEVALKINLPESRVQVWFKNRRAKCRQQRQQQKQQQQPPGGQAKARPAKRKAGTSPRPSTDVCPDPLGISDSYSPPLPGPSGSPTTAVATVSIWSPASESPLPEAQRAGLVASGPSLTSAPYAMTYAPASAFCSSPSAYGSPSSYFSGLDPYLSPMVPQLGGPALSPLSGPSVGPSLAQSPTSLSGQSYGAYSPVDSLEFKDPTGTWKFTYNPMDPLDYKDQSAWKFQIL
Outline: as §1

ETV1 = ETV1 (Homo sapiens, UniProt P50549 1-477); conditions: protein: recombinant; tags: N-terminal GST; dsDNA, one strand shown
Sequence of ETV1 (P50549 whole entry): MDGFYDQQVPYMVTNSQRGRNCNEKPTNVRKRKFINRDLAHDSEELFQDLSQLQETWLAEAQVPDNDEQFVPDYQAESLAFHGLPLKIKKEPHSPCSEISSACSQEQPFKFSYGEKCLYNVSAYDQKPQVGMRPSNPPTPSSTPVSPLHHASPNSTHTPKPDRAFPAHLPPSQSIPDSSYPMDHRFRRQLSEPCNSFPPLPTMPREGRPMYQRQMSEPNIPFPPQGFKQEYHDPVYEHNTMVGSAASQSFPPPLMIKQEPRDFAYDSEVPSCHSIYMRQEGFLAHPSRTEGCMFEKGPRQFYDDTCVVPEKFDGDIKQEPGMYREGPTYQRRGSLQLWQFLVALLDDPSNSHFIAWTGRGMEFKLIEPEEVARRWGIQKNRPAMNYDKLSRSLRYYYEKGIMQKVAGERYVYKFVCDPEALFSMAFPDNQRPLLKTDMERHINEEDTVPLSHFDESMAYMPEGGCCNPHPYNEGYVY
Outline: as §1

CCTGAA
binding signal (FLI1): 1.35 fold enrichment (6-mer frequency, TF over GST control) | binding signal (ELK1): 1.39 fold enrichment (6-mer frequency, TF over GST control) | binding signal (GABPA): 1.39 fold enrichment (6-mer frequency, TF over GST control) | binding signal (ERG): 1.41 fold enrichment (6-mer frequency, TF over GST control) | binding signal (ELF1): 1.35 fold enrichment (6-mer frequency, TF over GST control) | binding signal (EHF): 1.33 fold enrichment (6-mer frequency, TF over GST control) | binding signal (SPI1): 1.35 fold enrichment (6-mer frequency, TF over GST control) | binding signal (SPIB): 1.42 fold enrichment (6-mer frequency, TF over GST control) | binding signal (ELK3): 1.32 fold enrichment (6-mer frequency, TF over GST control) | binding signal (FEV): 1.4 fold enrichment (6-mer frequency, TF over GST control) | binding signal (ETV5): 1.38 fold enrichment (6-mer frequency, TF over GST control) | binding signal (HSF1): 1.54 fold enrichment (6-mer frequency, TF over GST control) | binding signal (SPIC): 1.28 fold enrichment (6-mer frequency, TF over GST control) | binding signal (ELF4): 1.31 fold enrichment (6-mer frequency, TF over GST control) | binding signal (ELK4): 1.41 fold enrichment (6-mer frequency, TF over GST control) | binding signal (ETV2): 1.47 fold enrichment (6-mer frequency, TF over GST control) | binding signal (ELF3): 1.21 fold enrichment (6-mer frequency, TF over GST control) | binding signal (CRX): 1.22 fold enrichment (6-mer frequency, TF over GST control) | binding signal (ETV1): 1.38 fold enrichment (6-mer frequency, TF over GST control)
